# Assay results as given in PubChem BioAssay.
# Several values for one entry are separate records, joined by “and”; a condition that tells them apart may be missing. Equal entries are not always repeated. Some compounds were tested as several samples or in several runs, with calls that do not always agree. Activity calls are given as the source filed them. No rule for the calls is given here.
# What was measured:
# [1] = liver-stage malaria parasite load reduction – cell-based, known kinase inhibitor set, luminescence, hepatoma host viability (AID 624392); conditions: Plasmodium liver stage in hepatoma cells, luciferase luminescence, concentration not given here; liver cell % of control: measured here: host liver cell viability; parasite % of control: stronger effect = lower value;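 also: infected cells incubated roughly two days before readout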
# [2] = altered dexamethasone sensitivity, NF-kB reporter, cell-based, luciferase, IL-1B stimulus (AID 624486); conditions: IL-1B + dexamethasone, luminescence; percent of negative control (+Dex): actives lie on both sides, concentration not given here; z-score: measured here: IL-1B alone, no Dex;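 as to percent of negative control (+Dex): 100% = mean signal of vehicle control wells on the plate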
# [3] = target: Cellular tumor antigen p53 (Homo sapiens) (UniProt P04637); assay: GFP-p53 level modulators in HPV16+ cells – imaging, known kinase inhibitor set, EGFP/DsRed ratio (AID 1053116); conditions: GFP-p53 stability, stronger effect = higher value; EGFP object count: measured here: GFP-p53 positive objects count;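 also: cells exposed to compounds for 24 h at 37 °C before reading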
# Cellular tumor antigen p53 (Homo sapiens), sequence (P04637 whole entry, looked up): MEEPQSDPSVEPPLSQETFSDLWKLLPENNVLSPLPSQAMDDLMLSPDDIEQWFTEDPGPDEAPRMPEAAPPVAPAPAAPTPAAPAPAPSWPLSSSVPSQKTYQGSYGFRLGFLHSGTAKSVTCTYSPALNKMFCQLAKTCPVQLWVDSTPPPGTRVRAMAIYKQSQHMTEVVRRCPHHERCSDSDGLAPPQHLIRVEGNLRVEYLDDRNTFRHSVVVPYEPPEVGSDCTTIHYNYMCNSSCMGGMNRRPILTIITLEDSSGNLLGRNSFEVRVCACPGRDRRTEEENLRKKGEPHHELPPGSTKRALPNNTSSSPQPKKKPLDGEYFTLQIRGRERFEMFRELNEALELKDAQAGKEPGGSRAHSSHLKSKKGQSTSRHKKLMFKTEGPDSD
# [4] = inducers of IRF3 signaling, differentiated THP-1 – cell-based, PMA-stimulated THP-1, luminescence (AID 1053176); conditions: PMA-differentiated THP-1, IRF3 reporter luminescence; stronger effect = higher value
SMILES,liver cell % of control [1],parasite % of control [1],percent of negative control (+Dex) [2],z-score [2],EGFP object count [3],EGFP/DsRed ratio [3],fraction signal [4]
Cc1ccc(C)c(C2=C(c3cn(C)c4ccccc34)C(=O)NC2=O)c1,166%,33% (inactive),102% (inactive),-1.65,33.5,0.361 (inactive),0.0035 (inactive)
Nc1c(C(=O)c2cccc(-c3ccc[n+]([O-])c3)c2)cnn1-c1ccc(F)cc1F,105%,45.9% (inactive),101% (inactive),0.065,3.5,0.063 (inactive),-0.0155 (inactive)
O=C1NC(=NCCc2ccccc2F)SC1=Cc1ccc2ncccc2c1,108%,44.4% (inactive),99% (inactive),0.18,12.5,0.349 (inactive),-0.0025 (inactive)
O=C1NC(=NCc2cccs2)OC1=Cc1ccc2ncccc2c1,113%,64.9% (inactive),55% (active),-4.77,3.5,0.0818 (inactive),-0.0135 (inactive)
Cn1c(=O)c(Cc2ccc(F)cc2F)cc2cnc(NC3CCOCC3)nc21,103%,54.9% (inactive),98.5% (inactive),0.48,3,0.139 (inactive),-0.0055 (inactive)
CC(CO)Nc1cc(-c2[nH]c3cccnc3c2-c2ccc(F)cc2)ccn1 (stereo not given),124%,78.1% (inactive),85.5% (inactive),-0.435,4.5,0.0626 (inactive),-0.0075 (inactive)
CNC(C#Cc1c(F)ccc2c1C(=Cc1[nH]ccc1OC)C(=O)N2)CO (stereo not given),129%,62.7% (inactive),144% (active),1.07,51.5,0.055 (inactive),0.001 (inactive)
O=C1NC(=NCCc2ccc(F)cc2)SC1=Cc1ccc2ncccc2c1,127%,57.5% (inactive),99.5% (inactive),0.5,1.5,0.0132 (inactive),0.0035 (inactive)
CS(=O)(=O)CCn1c(=O)c(Oc2ccc(F)cc2F)cc2cnc(NC3CCOCC3)nc21,122%,63% (inactive),99% (inactive),0.47,2,0.0579 (inactive),0.0015 (inactive)
Nc1c(C(=O)c2cccc(-c3ccncc3)c2)cnn1-c1ccc(F)cc1,101%,36.5% (inactive),95.5% (inactive),0.895,2,0.219 (inactive),-0.003 (inactive)
Cc1[nH]nc2c1N=C(c1ccccc1F)c1cc(C#N)ccc1N2,96.8%,68.4% (inactive),157% (active),0.015,99.5,0.814 (active),0.0055 (inactive)
Cc1c(C2=C(c3cn(C)c4ccccc34)C(=O)NC2=O)c2ccccc2n1C,103%,53.6% (inactive),102% (inactive),-0.055,9,0.392 (inactive),0.0015 (inactive)
COc1cc(F)c(F)c(F)c1C(=O)c1cnc(NC2CCN(S(C)(=O)=O)CC2)nc1N,92.2%,450% (inactive),122% (inactive),0.18,3,0.21 (inactive),-0.0095 (inactive)
CNCC#Cc1c(F)ccc2c1C(=Cc1[nH]ccc1OC)C(=O)N2,149%,6.77% (inactive),162% (active),1.97,39,0.619 (inactive),-0.0115 (inactive)
O=C1OC(=O)C(c2c[nH]c3ccccc23)=C1c1c[nH]c2ccccc12,99.6%,48.8% (inactive),95% (inactive),1,3.5,0.0625 (inactive),-0.018 (inactive)
COc1cccc(C2=C(c3cn(C)c4cc(F)ccc34)C(=O)NC2=O)c1,128%,31.5% (inactive),114% (inactive),0.535,7,0.327 (inactive),0.0095 (inactive)
COc1cccc(C(=O)c2sc(Nc3ccc(N4CCN(C(C)C)CC4)cc3)nc2N)c1,86.7%,389% (inactive),112% (inactive),1.07,2.5,0.139 (inactive),-0.02 (inactive)
Cn1cc(C2=C(c3cn(C)c4cc(Cl)ccc34)C(=O)NC2=O)c2ccccc21,82.6%,48.4% (inactive),126% (active),-0.405,31,0.0945 (inactive),-0.009 (inactive)
Cn1cc(C2=C(c3cn(C)c4ccc(OCc5ccccc5)cc34)C(=O)NC2=O)c2ccccc21,97.7%,46.6% (inactive),101% (inactive),-0.035,4.5,0.132 (inactive),-0.016 (inactive)
Cn1cc(C2=C(c3ccccc3)C(=O)NC2=O)c2ccccc21,104%,41% (inactive),96% (inactive),-0.33,9.5,0.26 (inactive),-0.001 (inactive)

SMILES,liver cell % of control [1],parasite % of control [1],percent of negative control (+Dex) [2],z-score [2],EGFP object count [3],EGFP/DsRed ratio [3],fraction signal [4]
CC(=O)N[C@H](Cc1ccc(OP(=O)(O)O)cc1)C(=O)N[C@@H]1CCC(=O)N2CCC[C@@H](C(=O)N[C@H]3CCc4ccccc43)N2C1=O,122%,61.5% (inactive),95.5% (inactive),0.9,6,0.211 (inactive),-0.003 (inactive)
Cn1cc(C2=C(c3cn(CCCCO)c4ccccc34)C(=O)NC2=O)c2ccccc21,84%,14.3% (inactive),108% (inactive),-1.57,32.5,0.668 (inactive),-0.005 (inactive)
O=C1NC(=NCc2c(Cl)cccc2Cl)SC1=Cc1ccc2ncccc2c1,106%,51.5% (inactive),101% (inactive),0.16,2.5,0.0754 (inactive),-0.009 (inactive)
CSc1c(C2=C(c3cn(C)c4ccccc34)C(=O)NC2=O)c2ccccc2n1C,96.3%,78.1% (inactive),110% (inactive),0.45,21,0.217 (inactive),0.0015 (inactive)
Nc1c(C(=O)c2cccc(C(O)CO)c2)cnn1-c1ccc(F)cc1 (stereo not given),101%,60.5% (inactive),110% (inactive),1.48,4.5,0.197 (inactive),0.0035 (inactive)
CCn1c(=O)c(Oc2ccc(F)cc2F)cc2cnc(NC3CCOCC3)nc21,103%,55.7% (inactive),85.5% (inactive),-0.82,3.5,0.0988 (inactive),-0.005 (inactive)
Nc1c(C(=O)c2cccc(OCCN3CCOCC3)c2)cnn1-c1ccc(F)cc1,121%,47.9% (inactive),100% (inactive),0.485,4,0.127 (inactive),-0.009 (inactive)
COc1cc(F)c(F)cc1C(=O)c1cnc(NC2CCN(S(C)(=O)=O)CC2)nc1N,107%,392% (inactive),79% (inactive),-1.08,1,0.11 (inactive),-0.003 (inactive)
Cn1c(=O)c(Oc2cccc(F)c2)cc2cnc(NC3CCOCC3)nc21,112%,65.8% (inactive),101% (inactive),0.78,4,0.127 (inactive),0.0015 (inactive)
O=C1NC(=Nc2ccccc2)SC1=Cc1ccc2ncccc2c1,124%,68.1% (inactive),98% (inactive),0.04,3,0.0469 (inactive),-0.003 (inactive)
CS(=O)(=O)N1CCC(Nc2ncc(C(=O)c3c(F)cccc3F)c(N)n2)CC1,89.5%,70.6% (inactive),88.5% (inactive),-0.28,2,0.123 (inactive),-0.005 (inactive)
Cn1cc(C2=C(c3c4n(c5ccccc35)CCCC4)C(=O)NC2=O)c2ccccc21,77.8%,85.7% (inactive),100% (inactive),0.55,5.5,0.0663 (inactive),0.0055 (inactive)
O=C1NC(=NCCc2cccc(F)c2)SC1=Cc1ccc2ncccc2c1,113%,54% (inactive),85.5% (inactive),-0.65,5.5,0.176 (inactive),-0.018 (inactive)
O=C1NC(=NCC(CO)c2ccccc2)SC1=Cc1ccc2ncccc2c1 (stereo not given),106%,72.5% (inactive),86% (inactive),-0.105,0.5,0.00131 (inactive),0.006 (inactive)
Cn1cc(C2=C(c3c4n(c5ccccc35)CCCCC4)C(=O)NC2=O)c2ccccc21,80.1%,66.1% (inactive),100% (inactive),-0.31,7,0.223 (inactive),-0.005 (inactive)
Cn1cc(C2=C(Nc3ccccc3)C(=O)NC2=O)c2ccccc21,106%,67.5% (inactive),106% (inactive),0.495,7,0.118 (inactive),-0.007 (inactive)
CCCn1cc(C2=C(c3cn(C)c4ccccc34)C(=O)NC2=O)c2ccccc21,101%,78.5% (inactive),102% (inactive),0.09,17.5,0.158 (inactive),0.0035 (inactive)
COc1cccc(F)c1C(=O)c1cnc(NC2CCN(S(C)(=O)=O)CC2)nc1N,93.1%,512% (inactive),116% (inactive),2.08,3.5,0.124 (inactive),-0.018 (inactive)
Cn1cc(C2=C(c3cccc(OCC(O)CO)c3)C(=O)NC2=O)c2ccccc21 (stereo not given),160% and 129%,22.3% (inactive) and 22.7% (inactive),136% (active) and 100% (inactive),-1.71 and 0.045,7 and 9.5,0.14 (inactive) and 0.372 (inactive),0.0035 (inactive) and -0.0025 (inactive)
CN1CCN(CCc2cccc(C(=O)c3cnn(-c4ccc(F)cc4)c3N)c2)CC1,112%,51.1% (inactive),96.5% (inactive),1.1,5,0.187 (inactive),0.0015 (inactive)
